Screens (PubChem)
The list is not random: actives were taken first. Their share in the collection is about 7.3%.
Rab9 promoter act – qHTS Assay for Rab9 Promoter Activators; Potency, µM (top dose mostly 9.22 µM), for inactives: at the highest dose activation, negative = inhibition, hits mostly activators; 2.8% of 320,000 active; Huh7 Rab9 promoter-luciferase reporter, luminescence, 24 h; also: % of control where 0% means no effect; nearly all actives have a fitted effect of over 60% in size
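Luminescence from Amplite-detected luciferase (10 minutes, ambient) reports Rab9 promoter activation. Before that, stable Rab9-luciferase Huh7 cells (1500/well, reduced-serum OP-MEM I plus 10% FBS) were exposed to compound for 24 hours at 37C.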
NPC1 promoter act – qHTS Assay for NPC1 Promoter Activators; Huh7 NPC1 promoter luciferase reporter, 24 h; Potency, µM (series often up to 9.22 µM), inactives show at the highest dose activation, actives largely listed as activators; 2.4% of 320,000 active; also: % of control where 0% means no effect; nearly all actives have a fitted effect of over 60% in size
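Luminescence from an NPC1 promoter-driven luciferase reporter in stably transfected Huh7 cells was measured after 24 h compound treatment at 37 °C, followed by 10 min ambient incubation with luciferase detection reagent.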
FLuc modulator – qHTS profiling assay for firefly luciferase inhibitor/activator using purifed enzyme and Km concentrations of substrates (counterscreen for miR-21 project); 6.9% of 360,000 active; AID 588342, 2011; Potency, µM (highest dose often 57.5 µM), without a hit: at the top dose activity change, negative = inhibition, actives largely listed as inhibitors; Luciferin 4-monooxygenase (Photinus pyralis), P08659; purified FLuc, Km substrates, luminescence inhibition;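 also: plate controls were vehicle for no effect and reference inhibitor for full effect; nearly all actives have a fitted effect of over 55% in size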
Target sequence (P08659 whole entry, looked up): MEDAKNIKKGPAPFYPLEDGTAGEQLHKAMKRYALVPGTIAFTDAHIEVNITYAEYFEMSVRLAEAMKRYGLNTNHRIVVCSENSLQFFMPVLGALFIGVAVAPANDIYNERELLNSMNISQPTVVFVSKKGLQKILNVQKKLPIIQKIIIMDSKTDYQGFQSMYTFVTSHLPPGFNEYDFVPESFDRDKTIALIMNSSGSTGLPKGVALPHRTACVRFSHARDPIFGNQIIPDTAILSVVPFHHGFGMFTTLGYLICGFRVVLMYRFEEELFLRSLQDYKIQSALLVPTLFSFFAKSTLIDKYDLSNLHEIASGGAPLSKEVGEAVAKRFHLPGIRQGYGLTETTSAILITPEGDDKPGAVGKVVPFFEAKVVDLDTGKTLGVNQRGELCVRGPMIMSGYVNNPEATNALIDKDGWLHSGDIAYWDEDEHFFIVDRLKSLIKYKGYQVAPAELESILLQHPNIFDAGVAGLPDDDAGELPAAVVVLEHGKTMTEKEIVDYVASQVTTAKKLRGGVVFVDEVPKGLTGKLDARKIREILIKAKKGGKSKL
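Biochemical qHTS of compounds, final roughly 60 µM downward over six points, against 10 nM purified firefly luciferase using Km concentrations of substrates (10 uM D-luciferin, 10 uM ATP) in Tris acetate pH 7.5 buffer; luminescence output.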
ELG1 genotox – qHTS screen for small molecules that induce genotoxicity in human embryonic kidney (HEK293T) cells expressing luciferase-tagged ELG1; HEK293T ELG1-luciferase reporter, luminescence, 16 h; Potency, µM (titrated, usually from 46 µM), inactives show top-dose activity change, positive = activation, usual class: activators; 1.3% of 330,000 active; also: % of control where 0% means no effect; nearly all actives have a fitted effect of over 60% in size
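16 hr compound incubation (37 °C, 5% CO2) of HEK293T cells carrying luciferase-tagged ELG1; luciferase then measured by ONE-Glo luminescence after 30 min at RT.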
SMN2 splice up – qHTS Assay for Enhancers of SMN2 Splice Variant Expression; Potency, µM (top dose mostly 46.1 µM), inactives show top-dose activity change, positive = activation, most hits filed as activators; 2.8% of 210,000 active; HEK293 SMN2-luciferase splicing reporter, luminescence, 30-36 h; also: % of control where 0% means no effect; nearly all actives have a fitted effect of over 55% in size
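HEK293 cells carry an SMN2 […]–luciferase reporter in which exon 7 inclusion puts luciferase in frame. Cells were plated 10-12 h before compound addition, then incubated 30-36 h at 37C. ONE-Glo luminescence was read; sodium butyrate at 4.5 mM final served as control.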
p53 reactivation – qHTS assay for re-activators of p53 using a Luc reporter; H1299 p53-A138V BP100-luciferase reporter, luminescence, 24 h; Potency, µM (doses to about 92.2 µM), for the others: at the highest dose activity change, positive = activation, most hits filed as activators; 0.063% of 320,000 active; AID 504706, 2011; also: % of control where 0% means no effect; nearly all actives have a fitted effect of over 45% in size
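p53-null H1299 cells stably carrying temperature-sensitive p53-A138V and a BP100-luciferase reporter were pinned with compounds (4-point, 1:5 series) and held 24 hrs at 37 deg C. Luminescence was read 10 min after detection reagent.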
* marks the source's active call; other numbers are inactive results; ? = inconclusive; nt = no result given; [ ] = remark or other dose. Calls follow the shape of the dose curve; as a rule, active = well fitted curve in the direction sought with a large enough effect; inconclusive = small, poorly fitted or top-dose-only effect, or another doubt; inactive = no such curve, though single readings can be large; an effect the other way counts as inactive or inconclusive. Potency is read from the fitted curve at half-maximal effect.

SMILES	Rab9 promoter act	NPC1 promoter act	FLuc modulator	ELG1 genotox	SMN2 splice up	p53 reactivation
CC(C)(C)CC(=O)O/N=C(\N)c1ccncc1	0.8%	8.4%	?	3.8%	14.2%	2.2%
CCc1ccc(Nc2nnc(SCC(=O)N(C)CC(=O)Nc3ccccc3CC)s2)cc1	0.1%	2.9%	6.75µM*	-2.0%	-18.4%	?
Cc1ccc(-c2nc(NCc3ccco3)n(S(C)(=O)=O)n2)cc1	10.8%	14.9%	nt	-9.9%	?	1.4%
COC(=O)NC(CCc1ccccc1)C(C(C)=O)C(=O)OC (centres undefined)	nt	nt	nt	nt	7.2%	nt
COc1cccc(NC(=O)c2nc(SC)ncc2Cl)c1	0.5%	4.4%	2.6%	-4.2%	nt	10.6%
Cc1ccc(-n2cnc3sc(C)c(C)c3c2=O)cc1	2.51µM*	?	?	?	12.6µM*	12.0%
COc1ccc(-c2cc3nc(C)cc(N)n3n2)cc1	0.355µM*	0.112µM*	0.379µM*	?	1.12µM*	3.2%
Cc1ccc(NC(=O)c2cccc(C(=O)Nc3ccc(C)cc3C(=O)O)c2)c(C(=O)O)c1	-3.9%[1.84 µM]	-0.5%	26.9µM*	-10.6%	nt	5.3%
COc1ccccc1NC(=O)N1c2ccccc2Sc2ccccc21	nt	nt	-18.9%	nt	?	nt
Cc1cc(=O)cc(C)n1-c1ccc(Cl)cc1	0.0%	-0.6%	-0.8%	1.0%	-4.8%	1.5%
CCC1CCCCN1CCCNC(=O)c1ccc2nc(N3CCC(C)CC3)sc2c1 (centres undefined)	-37.6%	-13.3%	?	0.164µM*	nt	?
C=CCn1c(/N=C/c2ccc(N(C)C)cc2)nc2ccccc21	8.8%	0.0%	0.135µM*	-0.4%	nt	10.5%
CCOC(=O)c1sc2nc3c(SCC(=O)O)cc(C(=O)c4ccccc4O)cn3c(=O)c2c1C	12.7%	18.4%	2.39µM*	1.7%	18.8%	1.7%
CC(C)(C)C(=O)OC1=CN(Cc2ccccc2)S(=O)(=O)c2ccccc21	nt	nt	0.9%	nt	nt	nt
COc1cccc(/C=C/c2ccc3cccc(O)c3n2)c1OC	?	3.55µM*	2.69µM*	18.3µM*	nt	?
Cc1ccc(/C=N\Nc2nc3ccc(Cl)cc3[nH]2)o1	4.47µM*	2.51µM*	8.49µM*	7.7%	?	?
CC1CC(C)CN(CC(=O)Nc2ccc3c(c2)OCCO3)C1 (centres undefined)	?	?	15.1µM*	?	-32.0%	21.3%
CC(NC(=O)c1ccc(Nc2nc3ccccc3n3nnnc23)cc1)c1ccccc1 (centres undefined)	nt	nt	-1.6%	nt	17.6%	nt
CC1=CC2C(CC1=O)C(C)=CCC2C(C)C (centres undefined)	nt	nt	nt	nt	5.4%	nt
N/C(=N\OC(=O)c1ccc2c(c1)OCO2)c1ccc(Cl)cc1	?	2.82µM*	0.849µM*	?	?	?
CSc1nc2ccc(NC(=O)NC(=O)c3c(F)cccc3F)cc2s1	?	?	-18.7%	6.0%	nt	7.4%
O=C(O)c1cc(-c2ccc(-c3ccc(F)cc3)o2)nc2ccccc12	0.891µM*	2.51µM*	0.135µM*	?	nt	?
Cc1c(NC(=O)c2ccccc2NC(=O)c2ccccc2)cccc1C(=O)O	4.4%	-0.4%	16.9µM*	1.7%	nt	16.6%
O=S(=O)(Nc1cccc(-c2ccc(N3CCCCCC3)nn2)c1)c1ccc(F)cc1	?	?	5.36µM*	?	nt	?
O=C(Nc1cccc(Cl)c1)Nc1ccc(Cl)cn1	26.1%	21.9%	-10.9%	11.0%	8.0%	3.8%
SMILES	Rab9 promoter act	NPC1 promoter act	FLuc modulator	ELG1 genotox	SMN2 splice up	p53 reactivation
CN(C)/C=C/C(=O)c1ccc(F)cc1	10.8%	-2.8%	-8.5%	-0.4%	-12.0%	9.1%
COC(=O)C1=CN(c2cccc(C)c2)C=C(C(=O)OC)C1c1cc(OC)c(O)c([N+](=O)[O-])c1	-2.4%	-2.9%	16.9µM*	-7.5%	-4.4%	-2.1%
Cc1cccc(C)c1NC(=O)c1nc(SC(C)C)ncc1Cl	nt	nt	-10.3%	nt	-6.7%	nt
O=C(NCc1ccco1)/C(=C\c1cccs1)NC(=O)c1ccco1	-8.0%	-0.9%	1.3%	-0.4%	6.4%	3.1%
Cc1c(NC(=O)c2ccc3c(c2)OCO3)cccc1-c1nc2ccccc2s1	2.6%	4.8%	3.38µM*	3.8%	-10.7%	2.2%
Cc1cc(C(F)(F)F)c(C#N)c(SCC(=O)Nc2nc3cc(Br)ccc3s2)n1	3.16µM*	28.7%	-21.4%	5.1%	-57.9%	?
O=C(NC1=NCCS1)c1ccccc1	23.5%	20.9%	-17.6%	15.7%	nt	nt
CC(/C=C/C(=O)c1ccc(C)cc1)=C\c1ccccc1	?	?	4.26µM*	17.6%	-26.4%	?
O=[N+]([O-])c1ccc(S(=O)(=O)Nc2cccc(-c3ccc(N4CCOCC4)nn3)c2)cc1	27.4%	?	3.38µM*	?	nt	18.3%
CCCCNC(=O)c1cc(-c2ccc(OC)c(OC)c2)on1	16.2%	14.0%	-11.0%	12.3%	-2.0%	?
COCC(C)N=C1NN=C(c2ccc(NC(C)=O)cc2)CS1 (centres undefined)	?	26.0%	?	13.9%	?	-0.9%
Cc1ccc(Cn2ccc(NC(=O)c3nn(C)cc3Cl)n2)cc1	?	?	21.3µM*	12.5%	15.1%	18.2%
COc1ccc2cc(CCNC(=O)c3cc4ccccc4o3)c(=O)[nH]c2c1	-0.6%	1.6%	6.0%	-4.7%	nt	-20.7%
O=S(=O)(Nc1cccc(-c2ccc(N3CCCCCC3)nn2)c1)c1cccc(F)c1	3.16µM*	3.16µM*	2.39µM*	?	nt	-11.2%
O=C(c1ccc2ccccc2c1)N1CCN(Cc2ccccc2)CC1	22.4%	?	21.3µM*	8.2%	nt	?
O=C(O)c1cc(-c2ccccc2)nc2nc(N3CCCCC3)sc12	-0.1%	-2.4%	16.9µM*	13.3%	4.7%	7.3%
CCC(C(=O)NCCc1ccc(OC)c(OC)c1)n1nc(C)c2sc3ccccc3c2c1=O (centres undefined)	nt	nt	19µM*	nt	nt	nt
COc1ccc(-n2nc(C(=O)N3CCN(c4cccc(C)c4C)CC3)c3c4ccccc4n(C)c3c2=O)cc1	nt	nt	0.8%	nt	-6.1%	nt
O=C(N/N=C/c1ccc2ncccc2c1)c1cc(-c2cccs2)nc2ccccc12	0.0%	-4.8%	?	-8.9%	nt	-0.3%
O=C(Nc1ccc(Cl)cc1)N1CCC(c2ccccc2)C1 (centres undefined)	1.12µM*	1.58µM*	3.79µM*	?	12.6µM*	14.6%
CC1CCN(c2nc3ccc(C(=O)NCCCN4CCCCC4)cc3s2)CC1	-40.2%	?	?	?	nt	11.1%
CC(=O)CCC(=O)N1CCCC(CNC(=O)c2ccc(-c3ccccc3)cc2)C1 (centres undefined)	25.2%	16.8%	10.7µM*	4.5%	nt	3.8%
Cc1cnc(NC(=O)c2ccc(-c3nc4ccccc4s3)o2)s1	13.4%	29.8%	16.9µM*	-4.5%	0.3%	8.3%
